Results as given in paper PMC5540273 (PLoS ONE, 2017).

How the values were obtained:
Conditions in all cases: concentration: 1 μM, replicates: in singlicate; n = 1
MTOR = test system: MTOR
MUSK = test system: MUSK
MYLK2 = test system: MYLK2
MYLK4 = test system: MYLK4
MYLK = test system: MYLK
MYO3A = test system: MYO3A
MYO3B = test system: MYO3B
NDR1 = test system: T1, NDR1
T1 construct: gene STK38

NDR2 = test system: NDR2
NEK10 = test system: NEK10
NEK11 = test system: NEK11
NEK1 = test system: NEK1
NEK2 = test system: NEK2
NEK3 = test system: NEK3
NEK4 = test system: NEK4
NEK5 = test system: NEK5
NEK6 = test system: NEK6
NEK7 = test system: NEK7
NEK9 = test system: NEK9
NIK = test system: T2, NIK
T2 construct: gene MAP3K14
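Also: KINOMEscan kinase panel screen.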

| SMILES | %Inh (MTOR) [%] | %Inh (MUSK) [%] | %Inh (MYLK2) [%] | %Inh (MYLK4) [%] | %Inh (MYLK) [%] | %Inh (MYO3A) [%] | %Inh (MYO3B) [%] | %Inh (NDR1) [%] | %Inh (NDR2) [%] | %Inh (NEK10) [%] | %Inh (NEK11) [%] | %Inh (NEK1) [%] | %Inh (NEK2) [%] | %Inh (NEK3) [%] | %Inh (NEK4) [%] | %Inh (NEK5) [%] | %Inh (NEK6) [%] | %Inh (NEK7) [%] | %Inh (NEK9) [%] | %Inh (NIK) [%] |
| --- | --- | --- | --- | --- | --- | --- | --- | --- | --- | --- | --- | --- | --- | --- | --- | --- | --- | --- | --- | --- |
| COc1cc(Nc2nccc(N3CCC(NC(=O)Nc4ccc5c(c4)OCO5)C3)n2)cc(OC)c1OC (centres unmarked) [GSK1379766] | 26 | 19 | 10 | 1 | 21 | 18 | 0 | 0 | 9 | 34 | 0 | 46 | 20 | 45 | 26 | 100 | 18 | 29 | 21 | 20 |
| Fc1cc(Cl)ccc1Nc1ccnc2cc(-c3ccc(CN4CCOCC4)o3)ccc12 [GW560109] | 1 | 0 | 8 | 1 | 47 | 0 | 1 | 0 | 0 | 0 | 0 | 0 | 13 | 0 | 15 | 1 | 0 | 3 | 0 | 4 |
| Cc1ccc(-c2ccc3occ(-c4ccc(S(C)=O)cc4)c3c2)nn1 (centres unmarked) | 17 | 3 | 11 | 0 | 0 | 0 | 1 | 2 | 15 | 25 | 0 | 0 | 0 | 30 | 0 | 0 | 0 | 0 | 0 | 0 |
| N#CC1(c2cccc(C(=O)Nc3cccc(Oc4ccc5nc(NC(=O)C6CC6)sc5n4)c3)c2)CC1 | 3 | 0 | 0 | 0 | 23 | 0 | 0 | 18 | 0 | 0 | 0 | 40 | 0 | 30 | 0 | 0 | 0 | 0 | 0 | 0 |
| CC(C)c1nc(-c2cccc(NS(=O)(=O)c3c(F)cccc3F)c2)c(-c2ccnc(Nc3ccc(N4CCOCC4)nc3)n2)s1.Cl [GSK1723980] | 7 | 0 | 0 | 0 | 6 | 25 | 47 | 32 | 0 | 9 | 97.8 | 0 | 48 | 0 | 6 | 0 | 55 | 76 | 88 | 95.4 |
| COc1cccc2c(-c3ccncc3)c(-c3ccc(F)cc3)nn12 [GW468513] | 20 | 21 | 0 | 0 | 12 | 4 | 0 | 8 | 0 | 0 | 0 | 0 | 0 | 0 | 4 | 7 | 0 | 0 | 0 | 0 |
| COC(=O)Nc1nc2ccc(Oc3ccc(CC(=O)Nc4cc(C(F)(F)F)ccc4F)cc3)cc2[nH]1 [GW680903] | 26 | 95.5 | 0 | 0 | 10 | 12 | 0 | 0 | 0 | 21 | 0 | 0 | 0 | 6 | 14 | 13 | 0 | 0 | 45 | 25 |
| Cl.N#CCc1ccc(Nc2nccc(Nc3ccc(Oc4ccccc4)cc3)n2)cc1 [GW639905] | 24 | 14 | 1 | 9 | 0 | 0 | 3 | 0 | 0 | 8 | 0 | 0 | 5 | 0 | 16 | 24 | 0 | 0 | 0 | 0 |
| CN(C)CCNS(=O)(=O)c1ccc(-c2ccnc3[nH]ccc23)cc1 [GSK977620] | 17 | 23 | 35 | 99.5 | 28 | 0 | 0 | 29 | 15 | 17 | 0 | 99.8 | 0 | 0 | 4 | 1 | 1 | 0 | 0 | 0 |
| Cc1cc(-c2c(-c3ccc(F)cc3)ncn2CCCN2CCOCC2)nc(N)n1 [SB-222517] | 0 | 14 | 1 | 14 | 17 | 17 | 30 | 43 | 14 | 16 | 0 | 33 | 0 | 25 | 0 | 0 | 9 | 0 | 0 | 12 |
